Compound activity (PubChem)
HCV inh: qHTS Assay for Inhibitors of Hepatitis C Virus (HCV). actives 3.4% (n = 340,000). Potency, µM (titrated, usually from 41.8 µM), usual class: inhibitors. AID 651820, 2012. Huh7.5.1 HCVcc-Cre infection, luciferase reporter, 44 h
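Luciferase read-out (15 sec integration) after a 15 min room-temperature substrate step quantifies HCVcc-Cre infection. Cells, 1,000 per well, had compound added 4 h post-plating, then virus at ~0.5 moi, and were cultured 44 h.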
Pf growth 48h: Primary qHTS for delayed death inhibitors of the malarial parasite plastid, 48 hour incubation | P. falciparum luciferase growth in erythrocytes, 48 h | Potency, µM (titrated, usually from 28.7 µM), actives largely listed as inhibitors | actives 5.9% (n = 310,000) | AID 504832, 2011
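Compounds are pin-transferred into medium, infected erythrocytes (2% hematocrit, 0.1% parasitemia final) are added, and plates sit one parasite generation at 37 C in 5% CO2. Detection reagent is then added and luminescence measured.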
VACV Venus inh: qHTS for Stage-Specific Inhibitors of Vaccinia Orthopoxvirus: Venus Reporter Primary qHTS; Vaccinia virus Venus reporter expression, fluorescence; Potency, µM (series often up to 36.5 µM), most hits filed as inhibitors; actives 0.46% (n = 330,000); AID 720580, 2013; calls by dose curve; tested in A549 cells; note: nearly all actives have a fitted effect of over 30% in size
NS1 inh: qHTS Assay for Inhibitors of Influenza NS1 Protein Function | Potency, µM (titrated, usually from 46.1 µM) | actives 0.4% (n = 270,000) | AID 2326, 2010; calls by dose curve; note: actives are rising curves; nearly all actives have a fitted effect of over 50% in size
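Recovery from NS1-induced slow growth read by OD600 in budding yeast switched to galactose assay medium (pH 6.0, -URA) at 1:100 dilution. Compound 23 nl per well; the matching strain lacking NS1 serves as control.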
Pf growth 96h: Primary qHTS for delayed death inhibitors of the malarial parasite plastid, 96 hour incubation. P. falciparum luciferase reporter growth, 96 h. Potency, µM (series often up to 28.7 µM), most hits filed as inhibitors. actives 6.9% (n = 320,000)
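Plates of compound plus infected erythrocytes (2% hematocrit, 0.05% parasitemia final) incubate 96 hours, 37 C, 5% CO2. Detection reagent added; reduced luminescence from the parasites' luciferase reporter flags inhibition.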
Vaccinia mCherry: qHTS for Stage-Specific Inhibitors of Vaccinia Orthopoxvirus: mCherry Reporter Primary qHTS; Vaccinia virus mCherry reporter infection, fluorescence; AID 720579, 2013; actives 0.63% (n = 310,000); Potency, µM (series often up to 36.5 µM), usual class: inhibitors; calls by dose curve; tested in A549 cells; note: nearly all actives have a fitted effect of over 35% in size
Each line names hits and unclear results; the compound was inactive in the other large screens; ! = not active in a repeat. Rows were chosen to be rich in hits. Some 11% of all compounds tested hit in one or more screens of this group. Unless noted, calls come from the whole dose curve; as a rule, active = well fitted inhibition curve with a large enough effect; inconclusive = small, poorly fitted or top-dose-only effect, or another doubt; inactive = no such curve, though single readings can be large or run the other way.

Cc1cccc(S(=O)(=O)c2c(N)n(-c3ccccc3)c3nc4ccccc4nc23)c1	HCV inh inconclusive, Pf growth 48h inconclusive, Pf growth 96h 9.28µM
CC(=O)c1cccc(NS(=O)(=O)c2ccc(NC(=O)N3CCCCC3)cc2)c1	HCV inh inconclusive, Pf growth 96h 10µM
Cc1cccc(OCC(=O)NC(=S)N2CCCc3ccccc32)c1	Pf growth 48h inconclusive, Pf growth 96h 9.3µM
COc1ccc(N2CCN(c3cc(C)nc4ccc(OC)cc34)CC2)cc1	HCV inh 6.3µM, Pf growth 48h 13µM, Pf growth 96h inconclusive
COC(=O)C1=C(c2ccccc2OCc2ccccc2)C[C@@H]2CC[C@H]1N2C(=O)NCc1ccccc1	HCV inh inconclusive, Pf growth 48h 10.4µM, VACV Venus inh inconclusive, Pf growth 96h 4.15µM (no result: NS1 inh)
CCOC(=O)C1=C(CNCCc2ccc(Cl)cc2)NC(=O)NC1c1ccc2c(c1)OCO2 (stereo not drawn)	HCV inh inconclusive, Pf growth 48h 7.38µM, VACV Venus inh inconclusive, NS1 inh inconclusive (no result: Pf growth 96h, Vaccinia mCherry)
Cc1cccc2c(N=Nc3ccc(S(=O)(=O)Nc4cccc(Cl)c4)cc3[N+](=O)[O-])c(O)[nH]c12	Pf growth 48h 6.6µM, Pf growth 96h inconclusive (no result: VACV Venus inh, Vaccinia mCherry)
COc1ccc2[nH]c(=O)c(CN(CCO)S(=O)(=O)c3ccc4c(c3)OCCO4)cc2c1	none
CCOC(=O)c1sc2nc(CC(=O)OC)nc(NCc3ccco3)c2c1C	HCV inh inconclusive, Pf growth 48h 2.62µM
Cc1onc(-c2ccccc2)c1C(=O)Nc1nc(-c2cc(F)ccc2F)cs1	HCV inh inconclusive (no result: Pf growth 48h, VACV Venus inh, Vaccinia mCherry)
CCOC(=O)Nc1ccc2c(c1)N(C(=O)CN1CCN(C)CC1)c1ccccc1S2	HCV inh inconclusive, Pf growth 48h 9.28µM (no result: VACV Venus inh, Vaccinia mCherry)
CCOc1ccc(CNC(=O)C2Cc3cc(S(=O)(=O)N4CCCCC4)ccc3N2C(C)=O)cc1 (stereo not drawn)	Pf growth 96h 10.4µM (no result: VACV Venus inh, Vaccinia mCherry)
COc1ccc(S(=O)(=O)N2CCC(n3cnc4cc(C(F)(F)F)ccc43)CC2)cc1	Pf growth 48h 5.22µM (no result: VACV Venus inh, Vaccinia mCherry)
COc1ccc(-n2c(C)c([N+](=O)[O-])c3ccc(O)c(CN(C)C)c32)cc1	Pf growth 48h 0.828µM, NS1 inh inconclusive, Pf growth 96h inconclusive (no result: Vaccinia mCherry)
Cc1ccc(-n2c(N)c(S(=O)(=O)c3ccccc3)c3nc4ccccc4nc32)cc1	Pf growth 96h inconclusive (no result: NS1 inh)
Cc1ccc(S(=O)(=O)c2c(N)n(/N=C/c3ccco3)c3nc4ccccc4nc23)cc1	HCV inh inconclusive, Pf growth 48h 6.57µM, Pf growth 96h inconclusive (no result: VACV Venus inh, Vaccinia mCherry)
O=C(COc1ccc(-n2cnnn2)cc1)Nc1ccc(F)c(F)c1F	none (no result: VACV Venus inh, NS1 inh, Vaccinia mCherry)
N#CCCn1nc(-c2ccc(Br)cc2)cc1Nc1ccccc1NC(=O)C(F)(F)F	Pf growth 48h inconclusive, VACV Venus inh inconclusive, Pf growth 96h inconclusive, Vaccinia mCherry inconclusive
O=C(COc1ccc(Cl)cc1Cl)N1CCCN(C(=O)COc2ccc(Cl)cc2Cl)CC1	HCV inh inconclusive, Pf growth 96h inconclusive (no result: Pf growth 48h, VACV Venus inh, Vaccinia mCherry)
CCOC(=O)Cc1csc(NC(=O)CSc2nnc(-n3nc(C)cc3C)c3ccccc23)n1	HCV inh inconclusive (no result: VACV Venus inh, Vaccinia mCherry)
Cc1ccccc1-n1c(SCC(=O)Nc2ccccc2Cl)nc2n[nH]c(C)c2c1=N	HCV inh inconclusive, Pf growth 48h inconclusive (no result: VACV Venus inh, Vaccinia mCherry)
CC(=O)C1=NOC2C(=O)N(c3ccc(Cl)cc3)C(=O)C12 (stereo not drawn)	none (no result: VACV Venus inh, Vaccinia mCherry)
CC(=Cc1ccccc1)C=C1SC(=S)N(CCCC(=O)Nc2ccc(C(=O)O)cc2)C1=O	none (no result: HCV inh, Pf growth 48h, NS1 inh, Pf growth 96h)
Cc1ccc(S(=O)(=O)c2nc(S(=O)(=O)c3ccccc3)sc2N2CCN(CCO)CC2)cc1	Pf growth 48h inconclusive (no result: VACV Venus inh, Vaccinia mCherry)
CCc1ccc(/C=C2/SC(N3CCOCC3)=NC2=O)cc1	Pf growth 48h inconclusive
COc1cccc(/C=N/NC(N)=S)c1OCc1cccc(Cl)c1	HCV inh inconclusive, Pf growth 48h 11.7µM, VACV Venus inh inconclusive, Pf growth 96h 3.7µM, Vaccinia mCherry inconclusive
Cc1c(C)c2ccc(OC(C)C(=O)N3CC[C@@]4(O)CCCC[C@H]4C3)c(C)c2oc1=O (stereo partly drawn)	Pf growth 48h inconclusive, Pf growth 96h inconclusive
CC(C)CNC(=O)COC(=O)c1cccc(S(=O)(=O)NCC(F)(F)F)c1	Pf growth 96h inconclusive
CCOc1ccc(OCC)c(NC(=O)C2CCCN(c3ncccn3)C2)c1 (stereo not drawn)	HCV inh inconclusive (no result: VACV Venus inh, Vaccinia mCherry)
CC(C)C[C@H](NC(=O)[C@@H]1Cc2ccccc2CN1C(=O)OC(C)(C)C)C(=O)NCC1CCC(C(=O)O)CC1 (stereo partly drawn)	Pf growth 48h inconclusive, Pf growth 96h inconclusive
